Screens deposited in PubChem BioAssay by National Center for Advancing Translational Sciences (NCATS).
TexasRed fluor: Total Fluorescence Counterscreen for Inhibitors of the Interaction of Thyroid Hormone Receptor and Steroid Receptor Coregulator 2; TRb/SRC2 Texas Red total fluorescence interference; Potency, µM (top dose mostly 106 µM); 280,000 tested, 0.29% active; AID 1479, 2009; active = well fitted curve in either direction with a large enough effect; inconclusive = small, poorly fitted or top-dose-only effect
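Human TRβ ligand-binding domain (0.6 uM) and Texas Red SRC2 peptide (20 nM) in Tris buffer with 1 uM T3 and 5% DMSO were incubated with pinned compound for 5 hr at ambient temperature. Total fluorescence was computed as S + 2P (555/632 nm).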
GoLoco inh red: qHTS Assay for Inhibitors of RGS12 GoLoco Motif Activity (Red Fluorophore) | Guanine nucleotide-binding protein G(i) subunit alpha-1 (Homo sapiens), P63096 | Gai1:RGS12 GoLoco peptide FP, rhodamine, 10 min | Potency, µM (top dose mostly 61.6 µM), usual class: inhibitors | 230,000 tested, 0.44% active | AID 880, 2007; active = well fitted inhibition curve with a large enough effect, not every such curve was filed as active; inactive = no such curve, though single readings can be large or run the other way; note: nearly all actives have a fitted effect of over 30% in size
RECQ1 inh-1: qHTS Assay for Inhibitors of RecQ-Like Dna Helicase 1 (RECQ1). ATP-dependent DNA helicase Q1 (Homo sapiens), P46063. RECQ1 DNA unwinding, red fluorescence kinetic read. Potency, µM (series often up to 57.3 µM), usual class: inhibitors. 240,000 tested, 0.54% active. AID 2549, 2010; note: nearly all actives have a fitted effect of over 30% in size
Target sequence (P46063 whole entry, looked up): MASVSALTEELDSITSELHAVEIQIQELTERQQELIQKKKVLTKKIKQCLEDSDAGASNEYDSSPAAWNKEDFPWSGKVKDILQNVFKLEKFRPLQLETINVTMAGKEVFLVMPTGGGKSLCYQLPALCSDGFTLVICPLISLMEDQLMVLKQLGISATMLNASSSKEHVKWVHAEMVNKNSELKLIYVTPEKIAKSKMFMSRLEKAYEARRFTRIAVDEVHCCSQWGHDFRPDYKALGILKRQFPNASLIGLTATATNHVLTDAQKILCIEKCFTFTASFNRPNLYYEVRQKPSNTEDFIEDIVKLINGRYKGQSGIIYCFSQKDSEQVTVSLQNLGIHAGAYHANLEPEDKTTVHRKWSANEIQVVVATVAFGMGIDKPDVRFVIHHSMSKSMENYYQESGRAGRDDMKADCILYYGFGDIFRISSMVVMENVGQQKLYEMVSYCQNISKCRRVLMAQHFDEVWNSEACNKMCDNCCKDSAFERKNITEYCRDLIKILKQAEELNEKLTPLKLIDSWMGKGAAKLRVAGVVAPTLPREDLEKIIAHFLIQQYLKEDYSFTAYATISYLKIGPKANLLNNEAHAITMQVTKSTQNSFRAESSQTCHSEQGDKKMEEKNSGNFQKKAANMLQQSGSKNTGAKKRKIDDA
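50 nM RECQ1T1 preincubated 15 min with compound in Tris pH 8.0 buffer with MgCl2, DTT, Tween-20 and 2.5 ug/ml poly(dI-dC); started with 200 nM TAMRA/BHQ-2 forked duplex and 2 mM ATP. Unwinding read as fluorescence (525/598 nm), two reads 2 h apart.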
BLM helicase inh: qHTS Assay for Inhibitors of Bloom's syndrome helicase (BLM) | recombinant BLM DNA unwinding, fluorescence dequenching | 350,000 tested, 0.2% active | RecQ-like DNA helicase BLM (Homo sapiens), P54132 | Potency, µM (highest dose often 56.1 µM), hits mostly inhibitors; note: nearly all actives have a fitted effect of over 35% in size
ERG-DNA inh: qHTS for Small Molecule Inhibitors of the ERG Ets/DNA interaction. Transcriptional regulator ERG (Homo sapiens), P11308. fluorescence polarization, His-ERG Ets domain / labelled DNA. Potency, µM (series often up to 76.9 µM), hits mostly inhibitors. 370,000 tested, 0.028% active. AID 624246, 2012; active = well fitted inhibition curve with a large enough effect in the polarisation, with a control signal flat; inconclusive = small, poorly fitted or top-dose-only effect, or effect the other way, or a change in a side signal; inactive = no such curve, though single readings can be large or run the other way; the % refers to the polarisation;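 note: polarization taken with two DNA probes labelled with fluorescein and Texas red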
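His-tagged ERG Ets domain (1 uM in the protein solution; 300mM KCl, 50mM Tris-HCl, 1mM EDTA, 1mM DTT, pH 7.5) received compound, then a probe mix of 5 nM fluorescein-DNA and 100nM Texas-615-DNA. Fluorescence polarization was read for both dyes.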
TRb-SRC2 inh: qHTS for Inhibitors of the Interaction of Thyroid Hormone Receptor and Steroid Receptor Coregulator 2 | Thyroid hormone receptor beta (Homo sapiens), P10828 | TRbeta-SRC2 peptide binding, fluorescence polarization; receptor liganded with 1 µM T3 | Potency, µM (titrated, usually from 106 µM), most hits filed as inhibitors | 280,000 tested, 0.065% active; note: nearly all actives have a fitted effect of over 50% in size
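Assay buffer: 20 mM Tris-HCl, 100 mM NaCl, 10% glycerol, 1 mM EDTA, 0.01% NP-40, 1 mM DTT, 1 uM T3, 5% DMSO; TRb LBD 0.6 uM, Texas Red SRC2 20 nM; FP after 5 hr.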
RECQ1 conf: Confirmation qHTS Assay for Inhibitors of RecQ-Like Dna Helicase 1 (RECQ1) | Potency, µM (top dose mostly 229 µM), hits mostly inhibitors | 610 tested, 28% active | AID 2708, 2010 | RECQ1 helicase DNA unwinding, fluorescence | shares compounds with RECQ1 inh-1; note: nearly all actives have a fitted effect of over 45% in size
RECQ1 ADP FP: Counterscreen for RECQ1 Inhibitors: ADP Fluorescence Polarization Displacement Assay; Potency, µM (doses to about 228 µM), most hits filed as inhibitors; shares compounds with RECQ1 inh-1; 530 tested, 27% active; ADP fluorescence polarization displacement counterscreen; note: nearly all actives have a fitted effect of over 45% in size
RECQ1 inh-2: Confirmation qHTS Assay for Inhibitors of RecQ-Like Dna Helicase 1 (RECQ1) - Round 2 Cherry Picks; shares compounds with RECQ1 inh-1; recombinant RECQ1 DNA unwinding, red fluorescence; Potency, µM (highest dose often 119 µM), usual class: inhibitors; 1,100 tested, 15% active; AID 504841, 2011; note: nearly all actives have a fitted effect of over 50% in size
Hits are given with their value; 0 = inactive; ? = inconclusive; - = not tested or not shown; ! = repeats disagree. Shown are actives, neighbours in structure and some others; about 0.71% of the full set was active somewhere. Unless noted, calls come from the whole dose curve; as a rule, active = well fitted curve in the direction sought with a large enough effect; inconclusive = small, poorly fitted or top-dose-only effect, or another doubt; inactive = no such curve, though single readings can be large; an effect the other way counts as inactive or inconclusive.

SMILES | TexasRed fluor | GoLoco inh red | RECQ1 inh-1 | BLM helicase inh | ERG-DNA inh | TRb-SRC2 inh | RECQ1 conf | RECQ1 ADP FP | RECQ1 inh-2
CCNc1nc(Cl)nc(NC(C)(C)C)n1 | 0 | - | - | - | - | 0 | - | - | -
CNC(=O)Oc1cc(C)cc(C(C)C)c1 | 0 | - | - | - | - | 0 | - | - | -
Cc1cc(C)nc(Nc2ccccc2)n1 | 0 | - | - | - | - | 0 | - | - | -
Cn1c(O)c(/C=N/NC(=O)c2ccncc2)c(=O)[nH]c1=S | 0 | 0 | 3.2µM | 0 | 0 | 0 | ? | 0 | 32µM
CC1COC2=C1C(=O)C(=O)c1c2ccc2c1CCCC2(C)C (stereo not drawn) | 0 | 0 | 13µM! | ? | - | 0 | 100µM | 28µM | -
C=CC(=O)OCC(CC)(COC(=O)C=C)COC(=O)C=C | 0 | - | - | - | - | 0 | - | - | -
Nc1ccc(Cl)cc1C(=O)c1ccccc1Cl | 0 | 0 | 25µM | 0 | 0 | 0 | - | - | 0
CC(Oc1ccc(Cl)cc1Cl)C(=O)Nc1ccc(S(=O)(=O)Nc2cnc3ccccc3n2)cc1 (stereo not drawn) | 0 | 0 | 18µM | 0 | 0 | 0 | 0 | 0 | ?
CCOC(=O)c1ccc(N=Cc2c(O)n(-c3ccccc3F)c(=S)[nH]c2=O)cc1 | 0 | 0 | 32µM | 0 | - | 0 | - | - | 0
CCCCC/C=C\C/C=C\C/C=C\C/C=C\CCCC(=O)NCc1ccoc1 | 0 | 0 | 11µM | ? | - | 0 | - | - | ?
C[C@H]1COC2=C1C(=O)C(=O)c1c2ccc2c1CCCC2(C)C | 0 | 0 | ? | 0 | 0 | ? | - | - | -
O=C1C(=O)c2ccccc2-c2ccccc21 | 0 | 0 | ? | 20µM | 0 | ? | - | - | 10µM
CC(O)CN(CC(C)O)CC(C)O (stereo not drawn) | 0 | - | - | - | - | 0 | - | - | -
CCCCCCCCCCCC#N | 0 | - | - | - | - | 0 | - | - | -
C1CC[CH]([Sn]([CH]2CCCCC2)[CH]2CCCCC2)CC1 | 0 | - | - | - | - | 0 | - | - | -
C=C1C(=O)O[C@@H]2C[C@@H](C)[C@@H]3C=CC(=O)[C@@]3(C)[C@@H](OC(=O)CC(=O)O[C@H]3[C@@H]4C(=C)C(=O)O[C@@H]4C[C@@H](C)[C@@H]4C=CC(=O)[C@]43C)[C@H]12 | 0 | 0 | 25µM | 22µM | 0 | ? | 14µM | 0 | -
